Pf growth 48h: inhibits P. falciparum growth in the first generation, 48 h. P. falciparum luciferase growth in erythrocytes, 48 h. Potency, µM (highest dose often 28.7 µM), for the others: at the top dose activity change, negative = inhibition, actives largely listed as inhibitors. 310,000 compounds, 5.9% hits. AID 504832; note: potency is the fitted concentration of half-maximal effect; % is set by controls: 0 for no effect and ±100 for the full control effect
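Here the parasites carry a stable luciferase gene and grow inside erythrocytes in Albumax-based RPMI medium with compound for one erythrocytic cycle. Activity is scored as loss of luminescent signal.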
NS1 function inh: blocks influenza NS1 protein function. Potency, µM (series often up to 46.1 µM), for inactives: at the highest dose activity, positive = more growth. 270,000 compounds, 0.4% hits. AID 2326; calls by dose curve; note: potency is the fitted concentration of half-maximal effect; actives are rising curves; nearly all actives have a fitted effect of over 50% in size
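A cell-based growth assay was used: compounds that relieve NS1-induced slow growth of budding yeast raise OD600. Assay medium was yeast nitrogen base with ammonium sulphate and -URA supplement, pH 6.0, with 2% galactose.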
Giardia FBPA inh: Giardia lamblia aldolase inhibition; purified Giardia FBPA; Potency, µM (highest dose often 59.6 µM), for inactives: at the highest dose activity, negative = inhibition, usual class: inhibitors; 290,000 compounds, 0.71% hits; A8B2U2; note: potency is the fitted concentration of half-maximal effect; % is set by controls: 0 for no effect and ±100 for the full control effect; nearly all actives have a fitted effect of over 55% in size
Target sequence (A8B2U2 whole entry, looked up): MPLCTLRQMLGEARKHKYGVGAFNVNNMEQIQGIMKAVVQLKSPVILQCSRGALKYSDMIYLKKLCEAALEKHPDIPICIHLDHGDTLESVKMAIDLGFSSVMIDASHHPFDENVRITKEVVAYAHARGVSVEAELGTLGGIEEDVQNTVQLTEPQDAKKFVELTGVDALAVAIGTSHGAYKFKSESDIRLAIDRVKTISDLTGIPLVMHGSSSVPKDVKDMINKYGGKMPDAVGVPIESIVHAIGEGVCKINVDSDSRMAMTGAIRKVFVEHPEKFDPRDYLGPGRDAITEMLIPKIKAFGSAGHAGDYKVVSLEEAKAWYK
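40 nM FBPA preincubated 10 min at RT with compound (up to 57.5 uM final), then substrate plus GAPDH/TPI/NAD/arsenate coupling and diaphorase/resazurin added. Fluorescence read after 20 min at RT, 525/598 nm.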
Pf growth 96h: P. falciparum growth inhibition at 96 hours. P. falciparum luciferase reporter growth, 96 h. AID 504834. 320,000 compounds, 6.9% hits. Potency, µM (titrated, usually from 28.7 µM), for the others: at the top dose activity change, negative = inhibition, hits mostly inhibitors; note: potency is the fitted concentration of half-maximal effect; % is set by controls: 0 for no effect and ±100 for the full control effect
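Delayed-death screen, second-generation endpoint: infected erythrocytes, 2% hematocrit, 0.05% parasitemia final; 96 hours at 37 C, 5% CO2; luciferase detection reagent; luminescence decrease equals reduced growth.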
Shiga toxin inh: Shiga toxin inhibition; Vero cells, Shiga toxin protein synthesis inhibition reporter; 290,000 compounds, 9.2% hits; inhibition, % at 38.7 µM; AID 2315; in the data active = inhibition mostly above about 28%, no sharp cut-off; inactive = mostly below about 43%; note: 0% is about no effect
Cycloheximide cs: counter-screen hit for Shiga toxin inhibitors, cycloheximide; cell reporter, cycloheximide protein synthesis inhibition counterscreen; 300,000 compounds, 12% hits; AID 2314; max response, %; in the data active = max response mostly above about 13%, no sharp cut-off; inactive = mostly below about 14%; note: read at 38.3 µM for the half of the compounds with a filed dose; 0% is about no effect
* hit, by the source's call; ? = inconclusive; · = not tested or not shown; [ ] = another dose, or the depositor's remark. Rows were chosen to be rich in hits. Some 21% of all compounds tested hit in one or more screens of this group. Unless noted, calls come from the whole dose curve; as a rule, active = well fitted curve in the direction sought with a large enough effect; inconclusive = small, poorly fitted or top-dose-only effect, or another doubt; inactive = no such curve, though single readings can be large; an effect the other way counts as inactive or inconclusive.

SMILES | Pf growth 48h | NS1 function inh | Giardia FBPA inh | Pf growth 96h | Shiga toxin inh | Cycloheximide cs
CNC(=O)c1sc(-c2cccs2)nc1C | 24% | · | -2% | 54% | 34 | 36*
Cc1nc(-c2ccc(F)cc2)c(CC(=O)N(C)CC(=O)Nc2ccccc2Cl)s1 | -15% | · | · | 13µM* | · | ·
Cc1cc(=O)oc2c3c(cc(OCC(=O)NCc4ccccc4)c12)OC(C)(C)CC3 | ? | -2% | 13% | 12µM* | -4 | -3
CCN(CC)S(=O)(=O)c1cccc(C(=O)NC(Cc2c[nH]c3ccccc23)c2nnc3n2CCC3)c1 (configuration not stated) | 9.3µM* | -9% | 3% | 8.3µM* | -7 | -2
Cc1nn(C)c(=O)n1-c1ccc(OCc2ccccc2)cc1 | 169% | -8% | 7% | 172% | 89* | 44*
CC(NC(=O)CCc1nnc(-c2ccc(-c3ccccc3)cc2)o1)c1nccs1 (configuration not stated) | -16% | -5% | -1% | 14% | 36 | 14*
CC1CC(C)CN(C(=O)CCNC(=O)Cn2ccc3ccccc3c2=O)C1 (configuration not stated) | 5% | 8% | -3% | ? | 33 | -5
NC(=O)COC(=O)c1cccnc1Nc1ccccc1F | 4% | · | -2% | 27% | -9 | 9
COc1ccc(/C=N/NC(=O)c2cccnc2)cc1O | 0% | -5% | 0% | 3% | · | 19*
NC(=O)CSc1nnc(-c2cccc(S(=O)(=O)N3CCCCC3)c2)o1 | ? | 0% | 4% | ? | -6 | 1
COc1ccc(S(=O)(=O)N2CCN3CCCC3C2)cc1 (configuration not stated) | -15% | 2% | 1% | 209% | 10 | -2
CC(=O)OC[C@H]1O[C@@H](O/N=C(\C)CCC(=O)OC[C@@H]2O[C@H](C#Cc3ccccc3)C=C[C@@H]2Oc2ccc(C)cc2)[C@H](OC(C)=O)[C@@H](OC(C)=O)[C@H]1OC(C)=O | · | · | 0%[12.9 µM] | · | · | ·
COCC(=O)N1CCC2(CC1)CN(Cc1ccccc1OC)C2 | · | · | 9% | · | · | ·
CCCc1c(O)nc(SCC(=O)O)[nH]c1=O | 28% | 0% | -3% | ? | 9 | -1
Cc1ccccc1-n1c(SCC(=O)Nc2ccccc2)nc2nc3c(cc2c1=O)CCCC3 | ? | ? | -3% | 46% | -10 | -3
CCC(=O)N1CCN(c2ccc(Cl)cc2NC(=O)c2ccc(N3CCCC3)c([N+](=O)[O-])c2)CC1 | ? | 8% | 4% | 1.9µM* | -17 | 3
COc1ccc(N(C)C(=O)c2cc3c(s2)-c2ccc(Cl)cc2S(=O)(=O)C3)c(OC)c1 | ? | 9% | -7% | 13µM* | -9 | 9
Cc1cccc(N2CCN(S(=O)(=O)c3ccc4c(c3)CC(=O)N4C)CC2)c1C | 9.3µM* | 6% | 10% | ? | -4 | -4
O=C(N/N=C/c1ccc(OC(=O)c2cccc(Br)c2)cc1)c1cccnc1 | 19% | -34% | · | 2% | 9 | -2
Cc1[nH]c(=O)[nH]c(=O)c1S(=O)(=O)Nc1ccc(F)cc1F | 9% | 6% | -1% | 11% | 18 | 8
COc1ccc(/C=C2\N=C(SC)N(C)C2=O)cc1 | 15% | -20% | -12% | 0% | 18 | 12*
O=C(O)C/C(=C\c1ccco1)C(=O)O | · | -1% | · | · | · | ·
CC(NC(=O)c1sc2cc([N+](=O)[O-])ccc2c1Cl)C(C)(C)C (configuration not stated) | ? | 6% | -1% | -17% | 2 | -2
O=C(N/N=C/c1ccc(Br)s1)c1cccnc1 | ? | 0% | 0% | 20% | 42* | 26*
COc1ccc2c(COC(=O)CC3Sc4ccccc4NC3=O)cc(=O)oc2c1 (configuration not stated) | ? | 21% | -1% | ? | 56 | 20*
SMILES | Pf growth 48h | NS1 function inh | Giardia FBPA inh | Pf growth 96h | Shiga toxin inh | Cycloheximide cs
CCOC(=O)C1(Cc2ccc(OC)cc2)CCN(C(=O)CCn2ccc(C)n2)CC1 | -8% | -11% | -1% | ? | 11 | -2
CSc1ccc(C(=O)N2CCc3ccc(NC(=O)c4ccccn4)cc3C2)cc1 | ? | -4% | · | 15µM* | 107* | 58*
COc1ccc(-c2c(O)c3c(OC)c4c(cc3oc2=O)OC(C)(C)C=C4)cc1 | · | · | 20% | · | · | ·
O=C(/C=C/c1ccco1)NC(=S)Nc1ccc(Cl)cn1 | 10% | 0% | -20% | · | 88* | 29
O=C(Nc1cnn(Cc2c(Cl)cccc2Cl)c1)C(c1ccccc1)c1ccccc1 | · | 7% | -8% | ? | -11 | -1
CCN(CC)C(=O)C1CCCN(c2ccc([N+](=O)[O-])cc2/C=N/NC(=O)c2cccc(Br)c2)C1 (configuration not stated) | 4.1µM* | ? | 5% | 2.1µM* | 10 | 6
c1ccc2nc3c(cc2c1)CCCCCC3 | · | -8% | 3% | -19% | -4 | 11
Cc1cccc(NC(=O)CSc2ccc(-c3cccs3)nn2)c1C | 8% | 3% | 5% | 16% | 11 | 13*
Cc1ccc(S(=O)(=O)Nc2cccc(C(=O)N3CCOCC3)c2)c(C)c1NS(C)(=O)=O | 18% | 5% | 10% | ? | 0 | -2
CCCN1CCC(=O)N(C(CSc2ccc(Br)cc2)CC(C)C)CC1 (configuration not stated) | · | · | 6% | · | 89* | 36*
N#CCCn1cc(CNC2CCC(O)CC2)c2ccccc21 (configuration not stated) | 23% | 24% | -4% | 34% | -20 | -2
Cc1noc(NS(=O)(=O)c2cccc3c(N(C)C)cccc23)c1C | · | · | -16% | · | · | ·
COc1nc(C)ccc1-c1noc(-c2ccncc2)n1 | 212% | 0% | 4% | 7% | 25 | 23*
Cc1ccc(NC(=O)c2ccc(OC(=O)c3ccco3)cc2)cc1 | 189% | -10% | 0% | 4% | 73* | 36*
COC(=O)[C@@H]1C[C@H]1[C@@H](NC(=O)c1cc(C)on1)c1ccccc1 | · | · | 11% | · | · | ·
Cc1ccc2oc(C(=O)N(C)Cc3ccc(C)o3)c(C)c2c1 | 14% | -1% | -16% | ? | 52* | 27*
Cc1cc(C(=O)COc2ccccc2C(N)=O)c(C)n1C1CC1 | 190% | 8% | -5% | -2% | 106 | 40*
Cc1nn2c(Nc3ccccc3)c3c(nc2c1-c1ccccc1)CCC3 | -28% | 18% | 6% | 5.9µM* | -17 | -5
O=C(Cn1nnc2ccccc21)NCc1ccccc1 | 299% | 4% | -3% | -4% | 64* | 60*
CCC(=O)NC(Nc1sc2c(c1C(=O)OC)CCC2)C(Cl)(Cl)Cl (configuration not stated) | ? | 0% | -16% | ? | -10 | -1
Cc1ccc(-c2nnc(SCC(=O)NCCN3C(=O)CSC3=O)n2C)cc1 | 5% | · | · | 26% | · | ·
COc1ccc(-c2cn3ccccc3n2)cc1[N+](=O)[O-] | 147% | -8% | -4% | 162% | 96* | 67*
Cc1ccc(NS(=O)(=O)c2cccc(C(=O)NNC(=O)c3ccco3)c2)c(C)c1 | 8% | · | · | 7% | · | ·
CC(C)N(CCNC(=O)c1ccc(CS(=O)(=O)c2c(Cl)cccc2Cl)o1)Cc1ccccc1 | ? | -2% | 5% | ? | -16 | -3
Cc1cc(C)nc(N2CCC(C(=O)Nc3ccc4c(c3)CCC4)CC2)n1 | 16% | 0% | 1% | 12µM* | -8 | -1
CC(C)(C)n1ncc2c(=O)n(CC(=O)NCc3ccccc3Cl)cnc21 | 14% | -3% | 4% | ? | 64* | 32*
Cc1onc(C(=O)Nc2sc3c(c2C#N)CCCC3)c1[N+](=O)[O-] | 33% | · | -11% | -1% | 82* | 33*

From PubChem
